# Calls of active or inactive are those of the source. Rule for the calls: active = hit-call score of the fitted dose curve at least 0.9, where 1 is the maximum; inactive = score below 0.9.
# Key:
# Conditions in all cases: mRNA level, 48 h; actives raise or lower the signal
# [1] = read-out: Peroxisomal acyl-coenzyme A oxidase 1 (ACOX1) gene, ACOX1 (gene 51); test: LTEA_HepaRG_ACOX1: Life Technologies and Expression Analysis (LTEA) Assay for Peroxisomal acyl-coenzyme A oxidase 1 (ACOX1) gene using HepaRG (AID 2283467)
# Procedure, shortened: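 Measured by qRT-PCR against three housekeeping genes: ACOX1 transcript change in human HepaRG cells after 48 h dosing. Concentrations ran up to 100 uM in half-log steps. Curves were fitted bidirectionally relative to 0.5% DMSO.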
# [2] = read-out: Bcl-2 (BAD) gene, BAD (gene 572); test: LTEA_HepaRG_BAD: Life Technologies and Expression Analysis (LTEA) Assay for Bcl-2 (BAD) gene using HepaRG (AID 2283469)
# Procedure, shortened: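 BAD transcript change, measured by qRT-PCR against three housekeeping genes and fitted in both directions relative to 0.5% DMSO, after 48 h chemical treatment of human HepaRG liver cells at concentrations up to 100 uM.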
# [3] = read-out: Bcl-2 (BAX) gene, BAX (gene 581); test: LTEA_HepaRG_BAX: Life Technologies and Expression Analysis (LTEA) Assay for Bcl-2 (BAX) gene using HepaRG (AID 2283470)
# Procedure, shortened: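 Differentiated HepaRG cells exposed 48 h in serum-free induction medium, eight half-log concentrations from 100 uM, in duplicate, 0.5% DMSO vehicle. BAX mRNA by TaqMan qRT-PCR, normalised to ACTB, GAPDH and POLR2A.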
# [4] = read-out: adenosine kinase (ADK) gene, ADK (gene 132); test: LTEA_HepaRG_ADK: Life Technologies and Expression Analysis (LTEA) Assay for adenosine kinase (ADK) gene using HepaRG (AID 2283471)
# Procedure, shortened: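 HepaRG (human liver), 48 h chemical exposure, 8-pt half-log series, top 100 uM, 0.5% DMSO vehicle. Readout: ADK mRNA by qRT-PCR vs housekeeping genes; bidirectional curve fit relative to DMSO baseline.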
# [5] = read-out: Alpha-fetoprotein (AFP) gene, AFP (gene 174); test: LTEA_HepaRG_AFP: Life Technologies and Expression Analysis (LTEA) Assay for Alpha-fetoprotein (AFP) gene using HepaRG (AID 2283472)
# Procedure, shortened: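 Differentiated human HepaRG cells exposed 48 h in serum-free induction medium, 8-point half-log series from 100 uM in 0.5% DMSO, duplicate. AFP mRNA by qRT-PCR, normalized to ACTB, GAPDH, POLR2A; bidirectional fit vs DMSO.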
# BCL2L11 (gene 10018) = test: LTEA_HepaRG_BCL2L11: Life Technologies and Expression Analysis (LTEA) Assay for Bcl-2 (BCL2L11) gene using HepaRG (AID 2283473)
# Procedure, shortened: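 Read-out is BCL2L11 transcript level by qRT-PCR, normalized to three housekeeping genes and fitted bidirectionally against 0.5% DMSO vehicle. HepaRG cells received chemicals for 48 h in serum-free induction medium, 100 uM down in half-log dilutions.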
# [6] = read-out: Apolipoprotein A-V (APOA5) gene, APOA5 (gene 116519); test: LTEA_HepaRG_APOA5: Life Technologies and Expression Analysis (LTEA) Assay for Apolipoprotein A-V (APOA5) gene using HepaRG (AID 2283474)
# Procedure, shortened: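 Readout is APOA5 transcript level by qRT-PCR on Fluidigm dynamic arrays, normalized to three housekeeping genes. HepaRG cultures received chemicals for 48 h at up to 100 uM (half-log steps, 0.5% DMSO), with gain or loss scored relative to DMSO.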
# [7] = read-out: Apoptosis regulator Bcl-2 (Homo sapiens) (UniProt P10415); test: LTEA_HepaRG_BCL2: Life Technologies and Expression Analysis (LTEA) Assay for Bcl-2 gene using HepaRG (AID 2283475)
# Procedure, shortened: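 Differentiated human HepaRG cells in serum-free induction medium exposed 48 h, in duplicate, to 8-point half-log series from 100 uM in 0.5% DMSO. BCL2 mRNA by qRT-PCR (TaqMan/Fluidigm), normalized to ACTB, GAPDH, POLR2A; bidirectional fit against DMSO.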
# [8] = read-out: Bcl-2 (BID) gene, BID (gene 637); test: LTEA_HepaRG_BID: Life Technologies and Expression Analysis (LTEA) Assay for Bcl-2 (BID) gene using HepaRG (AID 2283476)
# Procedure, shortened: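 Gene expression by qRT-PCR in HepaRG cells after 48 h exposure, duplicate wells, eight half-log concentrations topping at 100 uM in 0.5% DMSO. Normalized to ACTB, GAPDH, POLR2A; bidirectional fitting relative to DMSO.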
# Caspase-3 (Homo sapiens) = Caspase-3 (Homo sapiens) (UniProt P42574); test: LTEA_HepaRG_CASP3: Life Technologies and Expression Analysis (LTEA) Assay for cysteine-aspartic acid protease (CASP3) using HepaRG (AID 2283477)
# Procedure, shortened: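 Read-out is CASP3 mRNA level by TaqMan qRT-PCR in human HepaRG cells after 48 h chemical exposure. Eight half-log concentrations topping at 100 uM were tested in 0.5% DMSO; gain or loss was fitted relative to DMSO.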
# [9] = read-out: Cytochrome P450 (CYP24A1), CYP24A1 (gene 1591); test: LTEA_HepaRG_CYP24A1: Life Technologies and Expression Analysis (LTEA) Assay for Cytochrome P450 (CYP24A1) using HepaRG (AID 2283478)
# Procedure, shortened: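 HepaRG, 48 h chemical exposure, 8-pt half-log CRC from 100 uM, 0.5% DMSO vehicle, duplicates. Endpoint: CYP24A1 mRNA by Fluidigm TaqMan qRT-PCR, normalized ACTB/GAPDH/POLR2A; gain/loss fit vs DMSO.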
# [10] = read-out: Cytochrome P450 (CYP1A2), CYP1A2 (gene 1544); test: LTEA_HepaRG_CYP1A2: Life Technologies and Expression Analysis (LTEA) Assay for Cytochrome P450 (CYP1A2) using HepaRG (AID 2283479)
# Procedure, shortened: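 CYP1A2 transcript induction or loss, quantified by Fluidigm qRT-PCR against three housekeeping genes, was fitted bidirectionally against 0.5% DMSO controls. Human HepaRG cells received eight half-log concentrations from 100 uM over 48 h.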
# [11] = read-out: Cytochrome P450 (CYP2B6), CYP2B6 (gene 1555); test: LTEA_HepaRG_CYP2B6: Life Technologies and Expression Analysis (LTEA) Assay for Cytochrome P450 (CYP2B6) using HepaRG (AID 2283481)
# Procedure, shortened: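 HepaRG cells plated 48 h, switched to serum-free induction medium, then dosed 48 h (8 points, half-log from 100 uM, 0.5% DMSO). RNA isolated; CYP2B6 expression measured by qRT-PCR; gain or loss fitted relative to DMSO.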
# [12] = read-out: Cytochrome P450 2C19 (Homo sapiens) (UniProt P33261); test: LTEA_HepaRG_CYP2C19: Life Technologies and Expression Analysis (LTEA) Assay for CYP2C19 using HepaRG (AID 2283482)
# Procedure, shortened: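 Transcript levels of CYP2C19 were quantified by qRT-PCR after HepaRG cells were treated for 48 hours with test chemicals up to 100 uM (eight half-log concentrations, 0.5% DMSO vehicle). Gain or loss of signal was fitted relative to DMSO.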
# CYP2C8 (gene 1558) = test: LTEA_HepaRG_CYP2C8: Life Technologies and Expression Analysis (LTEA) Assay for CYP2C8 using HepaRG (AID 2283483)
# Procedure, shortened: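 CYP2C8 mRNA induction or loss, by qRT-PCR normalized to ACTB/GAPDH/POLR2A, is read in HepaRG cells after 48 h treatment. Concentrations run from 100 uM down in half-log dilutions, with 0.5% DMSO as vehicle and baseline.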
# CYP2C9 (gene 1559) = test: LTEA_HepaRG_CYP2C9: Life Technologies and Expression Analysis (LTEA) Assay for CYP2C9 using HepaRG (AID 2283484)
# Procedure, shortened: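 Cells plated 48 h, switched to serum-free induction medium, then treated in duplicate for 48 h at eight concentrations (max 100 uM, 0.5% DMSO). RNA then analysed by qRT-PCR for CYP2C9; curves fitted in both directions relative to DMSO.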
# CYP2E1 (gene 1571) = test: LTEA_HepaRG_CYP2E1: Life Technologies and Expression Analysis (LTEA) Assay for CYP2E1 using HepaRG (AID 2283485)
# Procedure, shortened: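 HepaRG cells, plated 48 h, then exposed 48 h in serum-free induction medium to eight half-log concentrations from 100 uM in 0.5% DMSO, duplicate. CYP2E1 mRNA by qRT-PCR, normalized to ACTB/GAPDH/POLR2A; bidirectional fit versus DMSO.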
# CYP4A11 (gene 1579) = test: LTEA_HepaRG_CYP4A11: Life Technologies and Expression Analysis (LTEA) Assay for CYP4A11 using HepaRG (AID 2283486)
# Procedure, shortened: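 HepaRG, 48 h chem exposure, 8 conc (100 uM top, half-log), 0.5% DMSO vehicle; qRT-PCR readout, housekeeping-gene normalized; bidirectional curve fit vs DMSO baseline.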
# [13] = read-out: cysteine-aspartic acid protease (CASP8), CASP8 (gene 841); test: LTEA_HepaRG_CASP8: Life Technologies and Expression Analysis (LTEA) Assay for cysteine-aspartic acid protease (CASP8) using HepaRG (AID 2283480)
# Procedure, shortened: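 HepaRG, 48 h exposure, duplicate wells; 8 conc, half-log from 100 uM, 0.5% DMSO. Serum-free induction medium. CASP8 mRNA by TaqMan qRT-PCR, norm. ACTB/GAPDH/POLR2A; gain/loss fitted vs DMSO.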
# Chain of Apoptosis regulator Bcl-2 (Homo sapiens) (P10415 whole entry, looked up): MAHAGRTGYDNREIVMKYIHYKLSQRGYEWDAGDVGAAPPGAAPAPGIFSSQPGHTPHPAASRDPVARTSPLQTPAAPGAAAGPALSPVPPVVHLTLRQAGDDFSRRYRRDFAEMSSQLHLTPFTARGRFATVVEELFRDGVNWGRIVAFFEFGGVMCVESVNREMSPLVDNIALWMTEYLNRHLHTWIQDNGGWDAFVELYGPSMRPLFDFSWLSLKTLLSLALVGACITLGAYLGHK
# Chain of Caspase-3 (Homo sapiens) (P42574 whole entry, looked up): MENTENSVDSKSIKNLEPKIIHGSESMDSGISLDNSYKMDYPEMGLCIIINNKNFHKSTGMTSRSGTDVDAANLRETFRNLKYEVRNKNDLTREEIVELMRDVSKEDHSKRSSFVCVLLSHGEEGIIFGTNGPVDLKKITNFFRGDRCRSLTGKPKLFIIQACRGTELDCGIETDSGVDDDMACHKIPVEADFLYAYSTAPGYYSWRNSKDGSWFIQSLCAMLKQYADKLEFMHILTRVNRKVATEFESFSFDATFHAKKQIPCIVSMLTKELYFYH
# Chain of Cytochrome P450 2C19 (Homo sapiens) (P33261 whole entry, looked up): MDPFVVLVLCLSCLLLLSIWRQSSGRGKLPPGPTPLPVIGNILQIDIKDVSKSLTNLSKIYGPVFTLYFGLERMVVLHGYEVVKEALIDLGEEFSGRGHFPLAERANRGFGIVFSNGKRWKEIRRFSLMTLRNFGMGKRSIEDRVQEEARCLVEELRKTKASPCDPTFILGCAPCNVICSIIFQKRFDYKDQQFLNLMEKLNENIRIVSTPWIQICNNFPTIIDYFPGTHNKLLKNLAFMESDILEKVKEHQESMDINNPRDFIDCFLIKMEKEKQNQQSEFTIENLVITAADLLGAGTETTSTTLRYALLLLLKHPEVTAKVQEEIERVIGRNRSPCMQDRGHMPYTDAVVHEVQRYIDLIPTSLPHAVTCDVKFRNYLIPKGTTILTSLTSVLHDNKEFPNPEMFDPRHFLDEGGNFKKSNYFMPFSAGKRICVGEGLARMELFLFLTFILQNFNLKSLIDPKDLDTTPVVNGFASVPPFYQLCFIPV
smiles,measurement,setting,value
Nc1ccc(-c2ccc(N)cc2)cc1,outcome,[1],inactive
same,outcome,[2],inactive
same,outcome,[3],inactive
same,outcome,[4],inactive
same,outcome,[5],inactive
same,outcome,BCL2L11 (gene 10018),inactive
same,outcome,[6],inactive
same,outcome,[7],inactive
same,outcome,[8],inactive
same,outcome,Caspase-3 (Homo sapiens),inactive
same,outcome,[9],inactive
same,outcome,[10],inactive
same,AC50,[11],50 µM (active)
same,outcome,[12],inactive
same,outcome,CYP2C8 (gene 1558),inactive
same,outcome,CYP2C9 (gene 1559),inactive
same,AC50,CYP2E1 (gene 1571),12.3 µM (active)
same,AC50,CYP4A11 (gene 1579),33.1 µM (active)
CCC(=O)O[C@H]1CC[C@H]2[C@@H]3CCC4=CC(=O)CC[C@]4(C)[C@H]3CC[C@]12C,outcome,[1],inactive
same,outcome,[2],inactive
same,outcome,[3],inactive
same,outcome,[4],inactive
same,outcome,[5],inactive
same,outcome,BCL2L11 (gene 10018),inactive
same,outcome,[6],inactive
same,outcome,[7],inactive
same,outcome,[8],inactive
same,outcome,Caspase-3 (Homo sapiens),inactive
same,outcome,[9],inactive
same,outcome,[10],inactive
same,AC50,[11],50 µM (active)
same,AC50,[12],3.23 µM (active)
same,outcome,CYP2C8 (gene 1558),inactive
same,outcome,CYP2C9 (gene 1559),inactive
same,AC50,CYP2E1 (gene 1571),3.12 µM (active)
same,AC50,CYP4A11 (gene 1579),1.16 µM (active)
C[C@]12CCC(=O)C=C1CC[C@@H]1[C@@H]2CC[C@@]2(C)[C@H]1CC[C@]2(C)O,outcome,[1],inactive
same,outcome,[3],inactive
same,outcome,[4],inactive
same,AC50,[5],63.6 µM (active)
same,outcome,BCL2L11 (gene 10018),inactive
same,AC50,[6],45.8 µM (active)
same,AC50,[7],10.9 µM (active)
same,AC50,[8],45.8 µM (active)
same,outcome,Caspase-3 (Homo sapiens),inactive
same,outcome,[9],inactive
same,AC50,[10],45.8 µM (active)
same,outcome,[13],inactive
same,AC50,[11],10.8 µM (active)
same,AC50,[12],0.207 µM (active)
same,outcome,CYP2C8 (gene 1558),inactive
same,outcome,CYP2C9 (gene 1559),inactive
same,AC50,CYP2E1 (gene 1571),79.5 µM (active)
same,AC50,CYP4A11 (gene 1579),73.6 µM (active)
CCC(C)(c1ccc(O)cc1)c1ccc(O)cc1,outcome,[1],inactive
same,outcome,[2],inactive
same,outcome,[3],inactive
same,outcome,[4],inactive
same,AC50,[5],50 µM (active)
same,outcome,BCL2L11 (gene 10018),inactive
same,outcome,[6],inactive
same,outcome,[7],inactive
same,outcome,[8],inactive
same,outcome,Caspase-3 (Homo sapiens),inactive
same,outcome,[9],inactive
same,AC50,[10],89.2 µM (active)
same,outcome,[11],inactive
same,outcome,[12],inactive
same,outcome,CYP2C8 (gene 1558),inactive
same,outcome,CYP2C9 (gene 1559),inactive
same,outcome,CYP2E1 (gene 1571),inactive
same,outcome,CYP4A11 (gene 1579),inactive
CCC(C)c1cc([N+](=O)[O-])cc([N+](=O)[O-])c1O (stereo not given),AC50,[1],1.4 µM (active)
same,outcome,[2],inactive
same,AC50,[3],7.23 µM (active)
same,AC50,[4],2.24 µM (active)
same,AC50,[5],2.35 µM (active)
same,AC50,BCL2L11 (gene 10018),1.39 µM (active)
same,AC50,[6],1.58 µM (active)
same,AC50,[7],12.3 µM (active)
same,AC50,[8],2.42 µM (active)
same,outcome,Caspase-3 (Homo sapiens),inactive
same,outcome,[9],inactive
same,AC50,[10],2.66 µM (active)
same,AC50,[11],1.32 µM (active)
same,AC50,[12],2.12 µM (active)
same,AC50,CYP2C8 (gene 1558),2.6 µM (active)
same,AC50,CYP2C9 (gene 1559),1.71 µM (active)
same,AC50,CYP2E1 (gene 1571),1.22 µM (active)
same,AC50,CYP4A11 (gene 1579),2.78 µM (active)
